From ChEMBL document CHEMBL3988442, “University of Dundee, Small-Polar-MMV Screening Library” (2021)
For some assays here: Entries with a potency or affinity are not part of this list.

Experiments:
Set-up in all cases: scale not given: direction of the effect not stated beside the values
[1] = target: Protein translocase subunit SecA (Escherichia coli (strain K12)) (UniProt P10408); test: Assay to Identify E. coli SecA ATPase Inhibitors; format: functional; details: 30 µM
[2] = target: T1, Ubiquitin-activating enzyme e1, putative (Leishmania donovani (strain BPK282A1)) (UniProt E9BSI1); test: Leishmania donovani Ubiquitin Activating Enzyme (LdE1); format: functional; details: 30 µM
T1 sequence (whole entry): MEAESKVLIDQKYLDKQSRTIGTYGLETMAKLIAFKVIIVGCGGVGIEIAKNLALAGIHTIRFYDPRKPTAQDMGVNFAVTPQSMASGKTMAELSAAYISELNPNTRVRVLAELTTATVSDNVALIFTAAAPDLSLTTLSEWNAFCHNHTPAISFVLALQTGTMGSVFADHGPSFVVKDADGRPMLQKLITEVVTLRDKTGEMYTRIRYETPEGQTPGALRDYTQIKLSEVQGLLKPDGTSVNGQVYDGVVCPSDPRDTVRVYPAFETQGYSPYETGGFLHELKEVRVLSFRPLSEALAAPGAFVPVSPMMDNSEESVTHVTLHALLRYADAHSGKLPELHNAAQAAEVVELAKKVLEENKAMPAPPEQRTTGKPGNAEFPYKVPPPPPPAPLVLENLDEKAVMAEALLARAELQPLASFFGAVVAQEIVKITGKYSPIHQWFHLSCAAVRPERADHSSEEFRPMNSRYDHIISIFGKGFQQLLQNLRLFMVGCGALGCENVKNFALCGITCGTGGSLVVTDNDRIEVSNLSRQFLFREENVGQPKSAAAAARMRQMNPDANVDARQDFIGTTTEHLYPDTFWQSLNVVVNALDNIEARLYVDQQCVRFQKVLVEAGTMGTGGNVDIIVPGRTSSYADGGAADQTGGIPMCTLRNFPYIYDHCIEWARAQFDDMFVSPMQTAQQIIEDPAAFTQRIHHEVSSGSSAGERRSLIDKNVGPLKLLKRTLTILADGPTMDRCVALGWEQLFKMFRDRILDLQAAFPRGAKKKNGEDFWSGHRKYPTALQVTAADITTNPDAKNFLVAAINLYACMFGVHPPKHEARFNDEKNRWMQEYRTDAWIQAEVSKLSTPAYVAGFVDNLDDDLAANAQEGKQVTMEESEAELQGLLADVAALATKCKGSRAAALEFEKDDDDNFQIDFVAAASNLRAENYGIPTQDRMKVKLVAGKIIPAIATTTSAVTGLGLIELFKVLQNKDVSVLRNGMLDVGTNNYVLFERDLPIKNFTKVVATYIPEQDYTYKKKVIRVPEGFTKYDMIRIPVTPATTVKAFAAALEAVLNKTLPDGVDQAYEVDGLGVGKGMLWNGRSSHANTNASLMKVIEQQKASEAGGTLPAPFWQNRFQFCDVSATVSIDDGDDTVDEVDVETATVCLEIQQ

[3] = target: AMP-activated protein kinase, AMPK (Homo sapiens) (UniProt P54646+O43741+P54619+Q9UGJ0+Q9Y478+Q13131+Q9UGI9); test: AMP-dependent Kinase enzyme assay. An in vitro enzyme assay that detects ADP turnover that is directly proportional to AMPK activity. This uses naive AMPK that is activated during the assay with MK-8722; format: functional; details: 30 µM
[4] = target: Sialic acid-binding Ig-like lectin 9 (Homo sapiens) (UniProt Q9Y336); test: Hs-Siglec9 ALPHAscreen SOP 20170721; details: 10 µM
[5] = test system: Trypanosoma cruzi; test: Trypanosoma cruzi phosphomannomutase and mannose-1-phosphate guanylyltransferase assay; format: functional; details: 10 µM
[6] = target: T2, Arginase-2, mitochondrial (Homo sapiens) (UniProt P78540); test: in vitro enzyme assay to detect the production of urea directly proportional to the activity of Arginase II; format: functional; details: 33.3 µM; also: in the data most compounds retested in dose-response had high values
T2 sequence (whole entry): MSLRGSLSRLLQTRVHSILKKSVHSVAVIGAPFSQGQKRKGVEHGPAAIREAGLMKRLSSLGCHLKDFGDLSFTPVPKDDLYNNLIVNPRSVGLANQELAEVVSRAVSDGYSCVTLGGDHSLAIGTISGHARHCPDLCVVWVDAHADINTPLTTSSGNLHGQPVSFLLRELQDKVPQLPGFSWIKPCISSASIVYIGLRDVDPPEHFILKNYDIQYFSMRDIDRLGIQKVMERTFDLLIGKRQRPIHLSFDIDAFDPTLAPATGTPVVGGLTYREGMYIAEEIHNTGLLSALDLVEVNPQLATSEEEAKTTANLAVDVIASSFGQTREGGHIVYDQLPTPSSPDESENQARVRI

[7] = target: T3, Proteasome subunit beta (Trypanosoma cruzi) (UniProt O96673); test: Trypanosoma cruzi proteasome chymotrypsin-like activity (TcProtChymo) assay.; also: in the data most compounds retested in dose-response had high values; format: functional; details: 9.37 µM
T3 sequence (whole entry): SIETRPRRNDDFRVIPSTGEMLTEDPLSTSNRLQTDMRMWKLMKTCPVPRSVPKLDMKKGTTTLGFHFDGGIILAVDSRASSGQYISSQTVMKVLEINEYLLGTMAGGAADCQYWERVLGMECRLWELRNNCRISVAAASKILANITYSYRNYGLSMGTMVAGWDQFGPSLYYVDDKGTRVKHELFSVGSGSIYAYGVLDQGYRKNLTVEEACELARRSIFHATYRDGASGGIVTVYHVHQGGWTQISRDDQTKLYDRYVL

[8] = species: Homo sapiens; test: To identify inhibition of the IFN signalling (Jak-Stat) pathway via expression of an eGFP reporter gene under the control of an IFN-stimulated response element (ISRE) containing MxA promoter.; format: functional; details: 30 µM
[9] = target: T4, Tyrosyl-tRNA synthetase, putative (Trypanosoma cruzi (strain CL Brener)) (UniProt Q4DSP6); test: Trypanosoma cruzi tyrosyl tRNA synthetase (TcYRS) _High Tyrosine SOP; format: functional; details: 30 µM; also: in the data most compounds retested in dose-response had high values
T4 sequence (whole entry): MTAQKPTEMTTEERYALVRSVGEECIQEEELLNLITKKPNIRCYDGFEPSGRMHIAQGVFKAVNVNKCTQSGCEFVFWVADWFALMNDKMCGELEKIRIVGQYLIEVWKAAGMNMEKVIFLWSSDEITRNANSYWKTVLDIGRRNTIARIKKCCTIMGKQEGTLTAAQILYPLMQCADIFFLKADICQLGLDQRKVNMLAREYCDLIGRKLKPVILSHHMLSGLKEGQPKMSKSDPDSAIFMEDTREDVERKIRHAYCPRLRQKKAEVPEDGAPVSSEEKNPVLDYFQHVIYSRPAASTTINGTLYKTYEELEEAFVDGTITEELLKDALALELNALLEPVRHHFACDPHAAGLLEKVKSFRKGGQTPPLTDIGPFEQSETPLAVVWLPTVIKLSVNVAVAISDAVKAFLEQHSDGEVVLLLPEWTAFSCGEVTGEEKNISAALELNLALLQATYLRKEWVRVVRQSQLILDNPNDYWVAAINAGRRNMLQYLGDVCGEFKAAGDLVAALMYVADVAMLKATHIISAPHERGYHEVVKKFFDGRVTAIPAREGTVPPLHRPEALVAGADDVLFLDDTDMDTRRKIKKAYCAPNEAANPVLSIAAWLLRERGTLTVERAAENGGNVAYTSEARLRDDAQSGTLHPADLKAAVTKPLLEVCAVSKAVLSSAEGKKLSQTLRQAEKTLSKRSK

[10] = target: T4, Tyrosyl-tRNA synthetase, putative (Trypanosoma cruzi (strain CL Brener)); test: Trypanosoma cruzi tyrosyl tRNA synthetase (TcYRS) SOP; format: functional; details: 30 µM
[11] = target: Chromo domain-containing protein 1 (Saccharomyces cerevisiae (strain ATCC 204508 / S288c) (Baker's yeast)) (UniProt P32657); test: ScCHD-1 Enzyme Inhibition Assay; format: functional; details: 30 µM; also: in the data most compounds retested in dose-response had high values
Chain of Chromo domain-containing protein 1 (Saccharomyces cerevisiae (strain ATCC 204508 / S288c) (Baker's yeast)) (P32657 whole entry, the tested form may be a part): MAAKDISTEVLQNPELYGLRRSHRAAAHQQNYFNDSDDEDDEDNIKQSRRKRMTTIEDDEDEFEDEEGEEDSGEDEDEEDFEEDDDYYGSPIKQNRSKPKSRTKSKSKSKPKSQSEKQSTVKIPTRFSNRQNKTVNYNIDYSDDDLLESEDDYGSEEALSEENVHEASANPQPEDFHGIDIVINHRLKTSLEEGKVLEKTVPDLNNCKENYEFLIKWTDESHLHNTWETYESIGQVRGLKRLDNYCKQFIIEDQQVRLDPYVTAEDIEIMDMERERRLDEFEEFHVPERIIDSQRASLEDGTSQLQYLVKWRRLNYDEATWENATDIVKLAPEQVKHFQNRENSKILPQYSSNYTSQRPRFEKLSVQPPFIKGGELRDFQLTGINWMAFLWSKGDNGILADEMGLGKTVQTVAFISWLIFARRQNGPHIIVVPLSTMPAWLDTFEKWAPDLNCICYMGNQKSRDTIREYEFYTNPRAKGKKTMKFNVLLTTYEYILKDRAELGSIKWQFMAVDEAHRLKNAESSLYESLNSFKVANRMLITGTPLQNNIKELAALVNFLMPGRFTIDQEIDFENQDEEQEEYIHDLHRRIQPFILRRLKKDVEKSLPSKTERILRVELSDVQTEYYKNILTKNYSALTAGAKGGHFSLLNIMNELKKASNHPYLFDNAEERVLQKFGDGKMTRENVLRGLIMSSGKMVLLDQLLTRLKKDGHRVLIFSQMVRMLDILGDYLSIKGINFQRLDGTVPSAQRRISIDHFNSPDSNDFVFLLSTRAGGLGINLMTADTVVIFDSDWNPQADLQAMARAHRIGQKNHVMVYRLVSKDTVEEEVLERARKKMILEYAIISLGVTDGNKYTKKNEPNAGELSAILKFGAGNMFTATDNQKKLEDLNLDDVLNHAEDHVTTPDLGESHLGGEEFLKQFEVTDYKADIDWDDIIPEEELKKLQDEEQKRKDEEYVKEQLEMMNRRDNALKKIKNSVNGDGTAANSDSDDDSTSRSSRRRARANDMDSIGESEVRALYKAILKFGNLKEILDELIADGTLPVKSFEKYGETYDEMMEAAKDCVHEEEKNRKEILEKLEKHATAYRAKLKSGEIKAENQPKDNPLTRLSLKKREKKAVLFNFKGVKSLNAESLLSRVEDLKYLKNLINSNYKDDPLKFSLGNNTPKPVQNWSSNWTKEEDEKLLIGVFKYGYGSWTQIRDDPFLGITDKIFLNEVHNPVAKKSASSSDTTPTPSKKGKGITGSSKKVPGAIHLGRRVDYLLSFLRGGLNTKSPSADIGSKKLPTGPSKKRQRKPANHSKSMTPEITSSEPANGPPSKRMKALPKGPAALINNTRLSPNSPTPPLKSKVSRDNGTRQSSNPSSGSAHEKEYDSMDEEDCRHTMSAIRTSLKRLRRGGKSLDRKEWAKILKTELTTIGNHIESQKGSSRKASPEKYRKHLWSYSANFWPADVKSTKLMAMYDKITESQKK

Chain of Sialic acid-binding Ig-like lectin 9 (Homo sapiens) (Q9Y336 whole entry): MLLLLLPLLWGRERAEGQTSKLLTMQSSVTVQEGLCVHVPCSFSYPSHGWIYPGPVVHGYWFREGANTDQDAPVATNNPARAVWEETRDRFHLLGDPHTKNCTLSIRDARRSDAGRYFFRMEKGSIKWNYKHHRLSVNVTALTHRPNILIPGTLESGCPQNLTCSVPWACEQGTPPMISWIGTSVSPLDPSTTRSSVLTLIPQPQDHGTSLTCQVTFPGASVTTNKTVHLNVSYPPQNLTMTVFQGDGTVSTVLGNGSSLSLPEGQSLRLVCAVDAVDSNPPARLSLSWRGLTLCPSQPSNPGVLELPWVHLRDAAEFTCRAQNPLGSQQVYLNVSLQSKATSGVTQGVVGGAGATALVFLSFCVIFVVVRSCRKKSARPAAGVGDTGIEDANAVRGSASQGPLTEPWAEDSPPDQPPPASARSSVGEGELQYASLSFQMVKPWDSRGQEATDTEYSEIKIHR
Chain of Protein translocase subunit SecA (Escherichia coli (strain K12)) (P10408 whole entry): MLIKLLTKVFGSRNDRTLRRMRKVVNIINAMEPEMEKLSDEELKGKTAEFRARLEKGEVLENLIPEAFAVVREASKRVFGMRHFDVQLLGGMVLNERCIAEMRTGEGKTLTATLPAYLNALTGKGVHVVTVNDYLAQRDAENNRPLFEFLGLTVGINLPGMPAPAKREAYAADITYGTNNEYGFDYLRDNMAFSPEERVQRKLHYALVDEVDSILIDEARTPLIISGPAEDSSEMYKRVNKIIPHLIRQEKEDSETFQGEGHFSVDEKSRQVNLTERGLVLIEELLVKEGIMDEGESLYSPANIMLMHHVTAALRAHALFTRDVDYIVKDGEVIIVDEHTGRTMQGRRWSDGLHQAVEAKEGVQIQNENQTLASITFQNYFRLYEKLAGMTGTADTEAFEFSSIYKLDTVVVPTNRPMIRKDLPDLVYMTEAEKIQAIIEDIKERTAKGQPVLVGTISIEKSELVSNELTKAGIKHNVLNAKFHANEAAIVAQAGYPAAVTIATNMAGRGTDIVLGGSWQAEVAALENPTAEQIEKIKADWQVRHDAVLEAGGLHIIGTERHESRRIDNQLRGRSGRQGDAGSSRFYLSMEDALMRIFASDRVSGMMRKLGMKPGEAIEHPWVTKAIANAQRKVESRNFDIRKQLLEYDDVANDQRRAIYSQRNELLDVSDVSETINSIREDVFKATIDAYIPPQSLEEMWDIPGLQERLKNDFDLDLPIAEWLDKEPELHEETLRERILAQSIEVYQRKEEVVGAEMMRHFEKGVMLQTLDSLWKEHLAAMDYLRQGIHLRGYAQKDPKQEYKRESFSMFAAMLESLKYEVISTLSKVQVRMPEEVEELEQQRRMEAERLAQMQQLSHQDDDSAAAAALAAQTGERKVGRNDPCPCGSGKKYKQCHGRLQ

Row | SMILES | Percent Effect [1] [%] | Percent Effect [2] [%] | Percent Effect [3] [%] | Percent Effect [4] [%] | Percent Effect [5] [%] | Percent Effect [6] [%] | Percent Effect [7] [%] | Percent Effect [8] [%] | Percent Effect [9] [%] | Percent Effect [10] [%] | Percent Effect [11] [%]
1 | OCC1CCCN1c1cc(N2CCC(OC3CCCC3)CC2)ncn1 (centres undefined) | -0.479 | 23.4 | -10.1 | -5.43 | 3.04 | 2.32 | 15.8 | -7.13 | 7.62 | 23.5 | -22.6
2 | Cc1cccc2nc(C(=O)N3CCC(Nc4cccnn4)CC3)cn12 | -4.19 | 5.2 | 2.91 | 37.9 | -0.0979 | -1.47 | 8.16 | 3.1 | 0 | 9.41 | -18.7
3 | CCOc1ncccc1NC(=O)c1cc(C)c(C)s1 | -7.94 | 1.39 | 3.33 | -1.86 | -2.82 | -2.21 | 11.1 | 11.6 | -3.16 | 2.56 | -0.429
4 | COc1cccc(N2CCN(C(=O)[C@H](O)C3CCCCC3)CC2=O)c1 | -1.35 | 5.41 | 2.95 | 1.44 | 2.32 | 2.38 | 21 | 3.62 | 8.99 | 17.1 | -2.64
